# This is a sample that favours compounds with a hit; in the whole collection about 0.86% have one here.
# BLM inh: blocks DNA unwinding by human BLM helicase; AID 2528; recombinant BLM DNA unwinding, fluorescence dequenching; 0.2% of 350,000 active; P54132; Potency, µM (highest dose often 56.1 µM), for inactives: at the top dose activity change, negative = inhibition, actives largely listed as inhibitors;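 also: plate controls were vehicle for no effect and no enzyme for full effect; nearly all actives have a fitted effect of over 35% in size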
# Tb PGK inh: T. brucei PGK inhibition | AID 602233 | PGK/GAPDH coupled, Kinase-Glo luminescence, 60 min | 0.043% of 380,000 active | Potency, µM (doses to about 57.5 µM), for inactives: at the highest dose activity change, negative = inhibition, hits mostly inhibitors; also: nearly all actives have a fitted effect of over 60% in size
#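 Luminescent ATP detection (Kinase-Glo Plus) follows a 60-minute room-temperature incubation, with wells lacking PGK as controls. Buffer: 100 mM TEA (pH 7.6), 5 mM MgCl2, 0.01% Tween-20. Coupling enzyme GAPDH (100 nM final) supplies unstable 1,3-BPG in-well.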
# FEN1 inhibitor: human FEN1 inhibition. Recombinant FEN1 flap cleavage, fluorescence, 15 min. Potency, µM (titrated, usually from 114 µM), without a hit: top-dose activity change, negative = inhibition, most hits filed as inhibitors. 0.35% of 390,000 active. AID 588795; also: nearly all actives have a fitted effect of over 65% in size
# Target sequence (P39748 whole entry, looked up): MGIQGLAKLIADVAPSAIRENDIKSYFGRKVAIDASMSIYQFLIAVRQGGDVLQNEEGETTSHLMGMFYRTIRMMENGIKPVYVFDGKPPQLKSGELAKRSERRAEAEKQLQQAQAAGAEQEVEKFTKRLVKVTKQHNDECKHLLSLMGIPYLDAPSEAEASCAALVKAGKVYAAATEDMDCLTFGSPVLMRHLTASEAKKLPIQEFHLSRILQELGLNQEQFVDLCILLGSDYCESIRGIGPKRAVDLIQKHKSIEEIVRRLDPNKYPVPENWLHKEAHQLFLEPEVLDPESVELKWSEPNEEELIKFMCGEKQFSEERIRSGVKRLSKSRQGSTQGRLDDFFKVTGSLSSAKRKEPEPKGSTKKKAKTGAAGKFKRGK
#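 Nuclease activity of 10 nM FEN1 was measured after 15 min of room-temperature exposure to titrated compounds, by adding 50 nM flap substrate and reading plates at 0 and 15 min.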
# RECQ1 inh: blocks DNA unwinding by human RECQ1 | P46063 | RECQ1 DNA unwinding, red fluorescence kinetic read | Potency, µM (top dose mostly 57.3 µM), for inactives: top-dose activity, negative = inhibition, most hits filed as inhibitors | 0.54% of 240,000 active | AID 2549;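 also: plate controls were vehicle for no effect and no enzyme for full effect; nearly all actives have a fitted effect of over 30% in size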
#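 50 nM RECQ1T1 preincubated 15 min with compound in Tris pH 8.0 buffer with MgCl2, DTT, Tween-20 and 2.5 ug/ml poly(dI-dC); started with 200 nM TAMRA/BHQ-2 forked duplex and 2 mM ATP. Unwinding read as fluorescence (525/598 nm), two reads 2 h apart.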
# APEX1 inh: blocks human APE1 abasic DNA cleavage; recombinant APE1, TAMRA/BHQ-2 abasic DNA cleavage fluorescence; 0.35% of 350,000 active; Potency, µM (titrated, usually from 65.8 µM), for inactives: at the top dose activity change, negative = inhibition, usual class: inhibitors;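 also: plate controls were vehicle for no effect and reference inhibitor for full effect; nearly all actives have a fitted effect of over 55% in size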
#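 Activity was derived from the fluorescence gain between first and third kinetic reads (60 s intervals, ex 525/em 598 nm) after 50 nM THF-abasic TAMRA/BHQ-2 duplex was added to 0.75 nM APE1 preincubated 15 min with compound.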
# GLS inhibitor: blocks human kidney-isoform glutaminase activity; O94925; GLS enzymatic activity, qHTS titration; Potency, µM (top dose mostly 45.5 µM), for the others: at the top dose activity change, negative = inhibition, hits mostly inhibitors; 0.21% of 410,000 active; AID 624170
#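 hKGA in 45 mM KH2PO4 (pH 8.2), 0.02% Tween-20 with compound, then 1mM L-Glutamine (stock as added) plus glutamate oxidase/HRP/Amplex red coupling mix. Fluorescence read initially and after 30 min at RT; signal change reflects glutamate formation.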
# Active calls of the source: *; i = inactive; ? = inconclusive; nt = no result shown; [ ] = another dose, or the depositor's remark. Calls follow the shape of the dose curve; as a rule, active = well fitted curve in the direction sought with a large enough effect; inconclusive = small, poorly fitted or top-dose-only effect, or another doubt; inactive = no such curve, though single readings can be large; an effect the other way counts as inactive or inconclusive. Unless noted, % is scaled to controls: 0 for no effect and ±100 for the full control effect; potency is read from the fitted curve at half-maximal effect.
SMILES,BLM inh,Tb PGK inh,FEN1 inhibitor,RECQ1 inh,APEX1 inh,GLS inhibitor
CCOC(=O)C1=C(C)N=c2s/c(=C\c3ccc(OCC(=O)O)cc3)c(=O)n2C1c1ccccc1OC (stereo unspecified),-20%,-6%,79µM*,nt,?,21%
Cc1ccc2c(c1)cc(C(=O)Nc1ccc(F)cc1F)n2C,-1%,i,10%,nt,nt,0%
COc1cc2ccc(=O)oc2cc1O,-1%,-4%,22%,?,58%,25%
O=C(NCc1ccco1)c1cccn2c(=O)c3cc4ccccc4cc3nc12,20µM*,nt,nt,?,?,nt
COc1ccc(OCCOc2ccc(/C=C3\C(=N)N4N=C(C)SC4=NC3=O)cc2)cc1,nt,-10%,-7%,nt,9.5µM*,-18%
Cc1ccc(C(=O)Nc2ccc(N3CCOCC3)nc2N2CCOCC2)cc1,-2%,i,2%,-12%,-3%,1.1µM*
O=C(CCOc1ccccc1)N1CCN(c2ccc(O)cc2)CC1,0%,0%,-5%,2%,-2%,11µM*
CN1C(=O)/C(=C/c2ccc(C(=O)Nc3ccc(O)cc3C(=O)O)cc2)SC1=S,-12%,-18%,?,nt,24µM*,?
CCOC(=O)c1ccc(N2C(=O)c3[nH]nc(-c4ccc(C)cc4)c3C2c2cccs2)cc1 (stereo unspecified),-7%,i,-8%,nt,nt,11%
CC(=O)OCCn1c2nc(=O)[nH]c(=O)c-2nc2cc(C)c(C)cc21,-3%,-8%,8%,-5%,5%,-11%
O=C(c1cc(O)c(O)c([N+](=O)[O-])c1)c1ccccc1F,nt,?,-1%,2.2µM*,5%,54%
N[C@@H](C(=O)N[C@@H]1C(=O)N2C(C(=O)O)=C(CSc3cn[nH]n3)CS[C@H]12)c1ccc(O)cc1,nt,nt,nt,nt,nt,6.3µM*
CC(C)c1ccc(C(=O)CC2(O)C(=O)N(CCc3ccccc3)c3ccc(Cl)cc32)cc1 (stereo unspecified),-20%,-9%,-27%,nt,nt,-5%
Clc1ncc(C#Cc2ccccc2)c2ncncc12,nt,nt,-10%,nt,nt,nt
COc1ccccc1Cn1c(=S)[nH]c2cc(C(=O)NCC(OC)OC)ccc2c1=O,-5%,8%,20%,nt,-8%,10µM*
CCOC(=O)C1=C(C)N=c2s/c(=C/c3ccc(OCC(=O)O)cc3)c(=O)n2C1c1ccc(SC)cc1 (stereo unspecified),?,nt,nt,nt,7.5µM*,nt
CCC(=O)NCC(=O)OCC(=O)c1ccccc1,5%,-5%,-4%,0%,12%,25µM*
O=C(O)c1cc(-c2ccco2)nc2ccccc12,-9%,?,40µM*,-25%,25µM*,?
O=c1cc(-c2cccc(O)c2)oc2c(O)c(O)ccc12,-1%,nt,nt,4.5µM*,?,nt
CC1=C(C(=O)OC(C)C)C(c2ccc(Cl)cc2)n2c(sc(=Cc3ccc(OCC(=O)O)cc3)c2=O)=N1 (stereo unspecified),nt,nt,nt,nt,nt,7.1µM*
CCN(CC)c1ccc2c(Cl)cc(=O)oc2c1,-3%,i,-16%,-24%,-1%,10%
CN[C@@H]1[C@@H](O[C@H]2O[C@H](CO)[C@@H](N)[C@H](O)[C@H]2O)O[C@H]2C[C@@H](N)[C@@H](O[C@H]3[C@H](O)[C@@H](O)[C@H](N)C[C@@H]3N)O[C@@H]2[C@@H]1O,nt,nt,nt,nt,2%[21 µM],nt
Cn1c(=O)n(C)c2cc3[nH]cnc3cc21,0%,0%,4%,nt,42%,3%

# Source: PubChem
